Shown are actives, neighbours in structure and some others; about 7.5% of the full set was active somewhere.
NPC1 prom act: qHTS Assay for NPC1 Promoter Activators. Huh7 NPC1 promoter luciferase reporter, 24 h. Potency, µM (doses to about 9.22 µM), usual class: activators. actives 2.4% (n = 320,000). AID 485313, 2010; further: nearly all actives have a fitted effect of over 60% in size
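Stably transfected Huh7 (NPC1 promoter→luciferase), 1500 cells/well in Opti-MEM + 10% FBS, 2 h settle, then compound 24 h at 37 °C. Luminescence after 10 min with Amplite reagent.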
Rab9 prom act: qHTS Assay for Rab9 Promoter Activators; Huh7 Rab9 promoter-luciferase reporter, luminescence, 24 h; Potency, µM (highest dose often 9.22 µM), hits mostly activators; actives 2.8% (n = 320,000); AID 485297, 2010; further: nearly all actives have a fitted effect of over 60% in size
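Huh7 cells stably carrying Rab9 promoter–luciferase reporter, plated 1500 cells/well, compound added after 2 h and incubated 24 h at 37 °C; luciferase luminescence then read after 10 min with detection reagent.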
FLuc counter: qHTS profiling assay for firefly luciferase inhibitor/activator using purifed enzyme and Km concentrations of substrates (counterscreen for miR-21 project) | purified FLuc, Km substrates, luminescence inhibition | Potency, µM (top dose mostly 57.5 µM), most hits filed as inhibitors | actives 6.9% (n = 360,000) | AID 588342, 2011; further: nearly all actives have a fitted effect of over 55% in size
Target sequence (P08659 whole entry, looked up): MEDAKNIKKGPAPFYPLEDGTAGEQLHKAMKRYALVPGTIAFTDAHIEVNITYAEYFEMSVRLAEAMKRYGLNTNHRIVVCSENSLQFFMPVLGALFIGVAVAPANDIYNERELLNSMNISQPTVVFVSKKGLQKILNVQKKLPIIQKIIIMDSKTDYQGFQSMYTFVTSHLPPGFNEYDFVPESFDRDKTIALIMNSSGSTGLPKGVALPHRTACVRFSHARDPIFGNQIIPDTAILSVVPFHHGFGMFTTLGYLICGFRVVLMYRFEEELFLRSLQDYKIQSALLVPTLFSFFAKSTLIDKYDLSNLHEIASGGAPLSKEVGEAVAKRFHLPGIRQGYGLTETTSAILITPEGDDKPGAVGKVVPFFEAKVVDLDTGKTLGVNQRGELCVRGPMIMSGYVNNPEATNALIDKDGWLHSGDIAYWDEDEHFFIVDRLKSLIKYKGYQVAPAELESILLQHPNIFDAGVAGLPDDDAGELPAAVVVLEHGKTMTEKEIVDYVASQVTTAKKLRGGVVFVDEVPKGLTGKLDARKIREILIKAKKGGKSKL
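Purified P. pyralis luciferase (10nM final) with 10uM D-luciferin and 10uM ATP (Km levels) in 50mM Tris acetate pH 7.5, 10mM Mg acetate, 0.01% Tween-20, 0.05% BSA; qHTS 6-point titration, ~60 µM downward; luminescence read.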
ELG1 genotox: qHTS screen for small molecules that induce genotoxicity in human embryonic kidney (HEK293T) cells expressing luciferase-tagged ELG1; HEK293T ELG1-luciferase reporter, luminescence, 16 h; actives 1.3% (n = 330,000); Potency, µM (titrated, usually from 46 µM), actives largely listed as activators; further: nearly all actives have a fitted effect of over 60% in size
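HEK293T cells expressing luciferase-tagged ELG1 were treated with compound or DMSO for 16 hr at 37°C. Luciferase activity was then read after 30 min with ONE-Glo at room temperature; rising signal flags genetic stress.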
SMN2 splice enh: qHTS Assay for Enhancers of SMN2 Splice Variant Expression; HEK293 SMN2-luciferase splicing reporter, luminescence, 30-36 h; Potency, µM (series often up to 46.1 µM), usual class: activators; actives 2.8% (n = 210,000); AID 1458, 2008; further: nearly all actives have a fitted effect of over 55% in size
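HEK293 cells carry an SMN2 minigene-luciferase reporter in which exon 7 inclusion puts luciferase in frame. Cells were seeded at 2000 cells/well, attached for 10-12 hours, then exposed to compounds for 30-36 hours at 37C before ONE-Glo luminescence.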
Hits are given with their value; – = inactive; ? = inconclusive; · = no result shown; [ ] = dose if it differs, or a comment. The call rests on the fitted dose curve; in most records, active means well fitted curve in the direction sought with a large enough effect; inconclusive means small, poorly fitted or top-dose-only effect, or another doubt; inactive means no such curve, though single readings can be large; an effect the other way counts as inactive or inconclusive.

SMILES	NPC1 prom act	Rab9 prom act	FLuc counter	ELG1 genotox	SMN2 splice enh
CC(C)Oc1cccc(-c2cc(C(=O)NC(=S)N(C)c3ccccc3C(=O)O)c3ccccc3n2)c1	–	–	2.69µM	–	–
Cc1ccc(/C=N/NC(=O)Nc2ccccc2)o1	2.51µM	3.16µM	10.7µM	?	11.2µM
COc1ccc(C(=O)NCCn2ccc3ccccc32)cc1OC	–	–	–	–	–
Cc1ccc(C(=O)Nc2ccc(O)cc2C(=O)O)cc1	–	–	11µM	–	–
CCCN1CCN(S(=O)(=O)c2c(C)[nH]c(C)c2C(=O)N2CCCCC2)CC1	–	–	–	–[9.26 µM]	·
N#Cc1c(NC(=O)c2cccnc2)sc2c1CCC2	–	–	9.53µM	?	–
O=C(NN1CCOCC1)c1cc(-c2ccc(Br)s2)nc2ccccc12	–	–	–	–	–
Cc1cccc(NC(=O)/C(C#N)=C/c2ccccc2Cl)n1	–	–	6.01µM	–	·
O=C(/C=C/c1cccs1)Nc1sc2c(c1C(=O)O)CCCC2	–	–	?	–	·
Fc1ccccc1-n1ncc2c1ncn1nc(Cc3ccccc3)nc21	·	·	6µM	·	11µM
O=C(N/N=C/c1c[nH]c2ccccc12)c1cccc(Cl)c1	?	?	21.3µM	–	·
CC1=C(c2ccccc2)[N+](=O)C2(CCCC2)N1[O-]	–	–	–	–	–
O=c1cc(CS(=O)(=O)c2ccccc2)nc(-c2ccncc2)[nH]1	–	–	–	–	–
COC(=O)c1ccc(N2C(=O)CC(SCCN)C2=O)cc1 (configuration not stated)	?	?	?	11.6µM	11.2µM
CC(=O)c1c(C)oc2c1cc(O)c1ccccc12	–	–	–	–	·
CCOc1cc(NCCN2CCOCC2)c([N+](=O)[O-])cc1OCC	–	–	–	–	·
CCNc1ccccc(C(=O)/C=C/c2ccc3c(c2)OCO3)c1=O	–	–	?	–	–
Cc1sc(NC(=O)/C=C/c2ccco2)c(C(=O)OC(C)C)c1C	–	–	–	–	·
CCc1ccc(NC(=O)CCc2c(C)nn(-c3ccc(N4CCCCC4)nn3)c2C)cc1	?	?	12µM	–	·
O=C(NC1CCCCC1)N1CCc2ccccc21	?	?	19µM	15µM	13µM
COc1ccccc1N(CC(=O)N1CCCCCC1)S(=O)(=O)c1ccc(C)cc1	–	–	–	–	·
Cc1ccc(C(=O)C(C)OC(=O)c2ccccc2[N+](=O)[O-])cc1 (configuration not stated)	0.89µM	1.6µM	1.1µM	7.3µM	13µM
Cc1ccc(NC(=O)NC(=O)COc2ccc(Cl)cc2Cl)c(C)c1	–	–	–	–	–
O=C(Nc1ccc2c(c1)OCO2)c1ccc(COc2ccc3c(c2)CCC3)o1	?	3.98µM	19µM	?	11.2µM
CC1C(=O)N2CCCc3cc(NC(=O)C4CCCCC4)cc1c32 (configuration not stated)	–	–	–	–	·
SMILES	NPC1 prom act	Rab9 prom act	FLuc counter	ELG1 genotox	SMN2 splice enh
Cc1cc(C)n(C(=O)CNC(=O)c2ccc(Cl)cc2Cl)n1	–	–	6.7µM	–	·
Cc1ccc(-n2[nH]c(C)c(/C=N/NC(=O)c3ccc(O)cc3O)c2=O)cc1	–	–	0.43µM	?	·
Cc1cc(C)cc(NS(=O)(=O)c2ccc(NC(=S)NC(=O)c3ccc(Br)o3)cc2)c1	–	–	–	–	–
CCOC(=O)N1CCC(NC(=O)c2cnn(-c3ccccc3)c2C2CCN(C(=O)OC(C)(C)C)CC2)CC1	·	·	–	·	·
O=C(Cn1cnc2ccccc2c1=O)OCC(=O)c1ccc2c(c1)OCCO2	–	–	21µM	–	–
COc1ccc(S(=O)(=O)Nc2ccc(N3CCOCC3)cc2)cc1	–	–	–	–	·
O=C(CSc1nnc2ccccn12)NC(=O)c1cccc([N+](=O)[O-])c1	·	·	·	–	·
CC(NC(=O)COC(=O)CSc1ccc(F)cc1)c1ccc(F)cc1 (configuration not stated)	–	–	–	–	·
N=c1oc2ccccc2cc1-c1nc(-c2ccccc2)cs1	–	–	4.8µM	–	–
O=C(NCc1nc(-c2ccccc2)no1)c1cccs1	–	–	–	–	–
CCOc1ccc(C(=O)CSc2nnc(N)s2)cc1	2.5µM	3.2µM	13µM	?	–
COc1ccc(CCNC(=O)C2CC(c3cccc([N+](=O)[O-])c3)=NO2)cc1 (configuration not stated)	?	?	15.1µM	–	?
Nc1nn2c(-c3ccccc3)cc(=O)[nH]c2c1N=Nc1ccc(O)cc1	–	–[1.84 µM]	6.75µM	–	–
CCOC(=O)c1cnc(N2CCN(c3ccc(OC)cc3)CC2)c2ccccc12	·	·	–	·	·
COc1ccc(NC(=O)Cn2c(=O)ccc3cc(S(=O)(=O)N4CCCC4)ccc32)cc1Cl	·	·	–	·	·
COc1ccc(C)cc1S(=O)(=O)N1CCN(C(=O)c2ncoc2-c2ccc(C)cc2)CC1	–	–	–	–	·
Cc1ccc(-n2ncc3c(=O)n(CC(=O)N(C)C)cnc32)cc1C	–	–	?	–	·
C=CCn1c(C)cc(C(=O)Cn2nc(C(=O)O)c3ccccc3c2=O)c1C	?	?	0.48µM	?	11µM
COc1ccc(N2C(=O)c3ccccc3NC2c2ccc(OC)c(COc3ccccn3)c2)cc1 (configuration not stated)	?	?	–	?	13µM
CCOc1ccc(N(CC(=O)Nc2ccc(CC)cc2)S(=O)(=O)c2c(C)[nH]c(=O)[nH]c2=O)cc1	–	–	–	–	·
CCOC(=O)C1CCCN(C(=O)c2cnn3c(C(F)(F)F)cc(-c4ccccc4)nc23)C1 (configuration not stated)	–	–	–	–	–
COc1ccccc1-c1cc(C(=O)NC2CCCC2)no1	?	?	19µM	?	·
COC(=O)c1c(C)[nH]c(/C=N/Nc2ccccc2)c1C	–	–	11µM	?	·
CCc1cc(C(=O)NN2C(=O)NC3(CCCCC3)C2=O)sc1C	–	–	–	–	·
CCc1ccc(NC(=O)CNC(=O)Cn2ccc3ccccc3c2=O)cc1	–	–	–	?	·
SMILES	NPC1 prom act	Rab9 prom act	FLuc counter	ELG1 genotox	SMN2 splice enh
CCC(=O)Nc1nc2ccc3nc(C)sc3c2s1	?	3.98µM	?	8.2µM	11.2µM
CC1CN(C(=O)c2ccc(COc3ccc(C(C)C)cc3)o2)CC(C)O1 (configuration not stated)	?	?	13µM	?	·
COc1ccc(C(=O)NCC(c2cccnc2)N2CCc3ccccc3C2)cc1OC (configuration not stated)	·	·	0.675µM	·	·
Cc1c(CC(=O)NCc2ccccc2Cl)c(=O)oc2cc(O)ccc12	·	·	21µM	·	–
O=C(Nc1nc(-c2nc3ccccc3s2)cs1)c1ccco1	?	?	?	?	22.4µM
Cc1ccc(OCC(=O)NC(=S)Nc2ccccn2)c(Br)c1	1.6µM	2.8µM	0.19µM	0.13µM	·

Bioassay records as filed in PubChem BioAssay.
